# In PubChem BioAssay:
# Unmarked numbers belong to inactive results. Active and inactive are the calls of the source.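 How the source made its calls: active means normalized viability below 100% at a tested concentration; inactive means the rest.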
# Assay: ovarian cancer cell viability with rucaparib, profiling panel, oncology-focused library, rucaparib conditional (AID 1508598)
# Settings: patient-derived ovarian cancer cells, CellTiter-Glo viability, 144 h, stronger effect = lower value
# [1] = at 0.000305 µM, OCI-C5x cells, with rucaparib 10 µM, 100% = cells with rucaparib alone
# [2] = at 0.000305 µM, OCI-C5x cells, without rucaparib
# [3] = at 0.000305 µM, OCI-P5x cells, with rucaparib 20 µM, 100% = cells with rucaparib alone
# [4] = at 0.000305 µM, OCI-P5x cells, without rucaparib
# [5] = at 0.00122 µM, OCI-C5x cells, with rucaparib 10 µM, 100% = cells with rucaparib alone
# [6] = at 0.00122 µM, OCI-C5x cells, without rucaparib
# [7] = at 0.00122 µM, OCI-P5x cells, with rucaparib 20 µM, 100% = cells with rucaparib alone
# [8] = at 0.00122 µM, OCI-P5x cells, without rucaparib
# [9] = at 0.00488 µM, OCI-C5x cells, with rucaparib 10 µM, 100% = cells with rucaparib alone
# [10] = at 0.00488 µM, OCI-C5x cells, without rucaparib
# [11] = at 0.00488 µM, OCI-P5x cells, with rucaparib 20 µM, 100% = cells with rucaparib alone
# [12] = at 0.00488 µM, OCI-P5x cells, without rucaparib
# [13] = at 0.0195 µM, OCI-C5x cells, with rucaparib 10 µM, 100% = cells with rucaparib alone
# [14] = at 0.0195 µM, OCI-C5x cells, without rucaparib
# [15] = at 0.0195 µM, OCI-P5x cells, with rucaparib 20 µM, 100% = cells with rucaparib alone
# [16] = at 0.0195 µM, OCI-P5x cells, without rucaparib
# [17] = at 0.0781 µM, OCI-C5x cells, with rucaparib 10 µM, 100% = cells with rucaparib alone
# [18] = at 0.0781 µM, OCI-C5x cells, without rucaparib
# [19] = at 0.0781 µM, OCI-P5x cells, with rucaparib 20 µM, 100% = cells with rucaparib alone
# [20] = at 0.0781 µM, OCI-P5x cells, without rucaparib
# [21] = at 0.313 µM, OCI-C5x cells, with rucaparib 10 µM, 100% = cells with rucaparib alone
# [22] = at 0.313 µM, OCI-C5x cells, without rucaparib
# [23] = at 0.313 µM, OCI-P5x cells, with rucaparib 20 µM, 100% = cells with rucaparib alone
# [24] = at 0.313 µM, OCI-P5x cells, without rucaparib
# [25] = at 1.25 µM, OCI-C5x cells, with rucaparib 10 µM, 100% = cells with rucaparib alone
# [26] = at 1.25 µM, OCI-C5x cells, without rucaparib
# [27] = at 1.25 µM, OCI-P5x cells, with rucaparib 20 µM, 100% = cells with rucaparib alone
# [28] = at 1.25 µM, OCI-P5x cells, without rucaparib
# [29] = at 5 µM, OCI-C5x cells, with rucaparib 10 µM, 100% = cells with rucaparib alone
# [30] = at 5 µM, OCI-C5x cells, without rucaparib
# [31] = at 5 µM, OCI-P5x cells, with rucaparib 20 µM, 100% = cells with rucaparib alone
# [32] = at 5 µM, OCI-P5x cells, without rucaparib
smiles,measurement,setting,value
C[C@@H]1C[C@H]2[C@@H]3CCC4=CC(=O)C=C[C@]4(C)[C@]3(F)[C@H](O)C[C@]2(C)[C@]1(O)C(=O)CO,viability,[1],111%
same,viability,[2],118%
same,viability,[3],107%
same,viability,[4],121%
same,viability,[5],117%
same,viability,[6],125%
same,viability,[7],110%
same,viability,[8],123%
same,viability,[9],102%
same,viability,[10],116%
same,viability,[11],112%
same,viability,[12],115%
same,viability,[13],111%
same,viability,[14],117%
same,viability,[15],108%
same,viability,[16],114%
same,viability,[17],108%
same,viability,[18],107%
same,viability,[19],100%
same,viability,[20],110%
same,viability,[21],111%
same,viability,[22],109%
same,viability,[23],104%
same,viability,[24],108%
same,viability,[25],109%
same,viability,[26],116%
same,viability,[27],95.5% (active)
same,viability,[28],101%
same,viability,[29],117%
same,viability,[30],108%
same,viability,[31],90.8% (active)
same,viability,[32],101%
COc1cccc(-c2cc(F)ccc2[C@H]2Cc3nc(N)nc(C)c3C(=O)N2)n1,viability,[1],108%
same,viability,[2],122%
same,viability,[3],108%
same,viability,[4],113%
same,viability,[5],117%
same,viability,[6],135%
same,viability,[7],101%
same,viability,[8],112%
same,viability,[9],134%
same,viability,[10],141%
same,viability,[11],53.5% (active)
same,viability,[12],34.2% (active)
same,viability,[13],93.9% (active)
same,viability,[14],41.2% (active)
same,viability,[15],16.9% (active)
same,viability,[16],8.17% (active)
same,viability,[17],23.6% (active)
same,viability,[18],13.1% (active)
same,viability,[19],10.3% (active)
same,viability,[20],7.46% (active)
same,viability,[21],11.3% (active)
same,viability,[22],8.63% (active)
same,viability,[23],6.73% (active)
same,viability,[24],5.16% (active)
same,viability,[25],10.2% (active)
same,viability,[26],7.01% (active)
same,viability,[27],5.14% (active)
same,viability,[28],4.54% (active)
same,viability,[29],9.37% (active)
same,viability,[30],7.01% (active)
same,viability,[31],4.5% (active)
same,viability,[32],3.25% (active)
CO[C@H]1C[C@H]2CC[C@@H](C)[C@@](O)(O2)C(=O)C(=O)N2CCCC[C@H]2C(=O)O[C@H]([C@H](C)C[C@@H]2CC[C@H](OC(=O)C(C)(CO)CO)[C@H](OC)C2)CC(=O)[C@H](C)/C=C(\C)[C@@H](O)[C@@H](OC)C(=O)[C@H](C)C[C@H](C)/C=C/C=C/C=C/1C,viability,[1],93.5% (active)
same,viability,[2],93.2% (active)
same,viability,[3],85% (active)
same,viability,[4],85% (active)
same,viability,[5],97% (active)
same,viability,[6],95.7% (active)
same,viability,[7],77.3% (active)
same,viability,[8],69.5% (active)
same,viability,[9],88.7% (active)
same,viability,[10],91.6% (active)
same,viability,[11],71.8% (active)
same,viability,[12],56.9% (active)
same,viability,[13],93.2% (active)
same,viability,[14],88.2% (active)
same,viability,[15],71% (active)
same,viability,[16],58.4% (active)
same,viability,[17],93.3% (active)
same,viability,[18],84.7% (active)
same,viability,[19],70.8% (active)
same,viability,[20],56.6% (active)
same,viability,[21],96.4% (active)
same,viability,[22],87.6% (active)
same,viability,[23],71.6% (active)
same,viability,[24],57.7% (active)
same,viability,[25],100%
same,viability,[26],95.8% (active)
same,viability,[27],77% (active)
same,viability,[28],55.6% (active)
same,viability,[29],93.4% (active)
same,viability,[30],88% (active)
same,viability,[31],59.8% (active)
same,viability,[32],54.1% (active)
CCC1=CC2CN(C1)Cc1c([nH]c3ccccc13)[C@@](C(=O)OC)(c1cc3c(cc1OC)N(C)[C@H]1[C@@](O)(C(=O)OC)[C@H](OC(C)=O)[C@]4(CC)C=CCN5CC[C@@]31[C@H]54)C2 (stereo partly drawn),viability,[1],110%
same,viability,[2],106%
same,viability,[3],1.99% (active)
same,viability,[4],2.91% (active)
same,viability,[5],94.4% (active)
same,viability,[6],70.1% (active)
same,viability,[7],1.29% (active)
same,viability,[8],1.02% (active)
same,viability,[9],50.6% (active)
same,viability,[10],43.8% (active)
same,viability,[11],52.9% (active)
same,viability,[12],20.3% (active)
same,viability,[13],39.2% (active)
same,viability,[14],33.7% (active)
same,viability,[15],50.5% (active)
same,viability,[16],16.3% (active)
same,viability,[17],40.3% (active)
same,viability,[18],22.9% (active)
same,viability,[19],49.1% (active)
same,viability,[20],13.6% (active)
same,viability,[21],33.8% (active)
same,viability,[22],23.8% (active)
same,viability,[23],46.6% (active)
same,viability,[24],12.6% (active)
same,viability,[25],39.7% (active)
same,viability,[26],21.7% (active)
same,viability,[27],45.2% (active)
same,viability,[28],11.4% (active)
same,viability,[29],36.1% (active)
same,viability,[30],22.2% (active)
same,viability,[31],41.7% (active)
same,viability,[32],8.33% (active)
